In PubChem BioAssay AID652053 (Broad Institute, 2013):
Among all 1,300 compounds or so, about 930 (72%) were called active.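 How the source made its calls: active means fitted curve reaches 40% activation signal increase at or below the top valid tested concentration in every replicate test; inconclusive means replicate tests disagree in their calls; inactive means all replicate tests inactive, including effects opposite the expected signal rise.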 So high a share suggests a set chosen from earlier hits. These entries were drawn from the full list. Results with a measured potency or affinity are listed apart.

Test: suppression of miR-122 activity, Renilla luciferase sensor – cell-based, Huh7 psiCHECK-miR122, cherry-pick, dose response (AID 652053)
Conditions: Huh7 psiCHECK-miR122 Renilla luciferase reporter, 48 h; series mostly up to 35 µM; activation (miR-122 inhibition): at the top concentration

Activation (miR-122 inhibition), inactive:
CCOC(=O)N1CCN(c2ncnc3c2oc2nc(C(C)C)c4c(c23)CCC4)CC1 -9.07%, CC(=O)Nc1ccc2nc(CN3CCC(CO)(CCc4ccccc4)CC3)ccc2c1 -3.36%, COc1ccc(N(Cc2ccccc2)S(=O)(=O)c2cccc(C(=O)NC3=NCCS3)c2)cc1 29.8%, CCOC(=O)c1[nH]c(C)c(C(=O)Nc2ccccc2C)c1C 1.56%, Cc1ccc(N2CC(C(=O)Nc3nccs3)CC2=O)cc1Cl (configuration not stated) 14.3%, c1csc(CNc2ncnc3ccc(-c4ccc5c(c4)OCO5)cc23)c1 -12.4%, CCC(=O)N(C)C[C@@H]1[C@@H](c2ccc(C3=CCCC3)cc2)[C@H](CO)N1C(=O)CC 6.67%, N#Cc1ccc(CSc2nnc(-c3cccnc3)o2)cc1 6.98%, COCCOC(=O)c1c(C)oc2ccc(NS(=O)(=O)c3ccc(C)cc3)cc12 37.7%, Cc1ccc(S(=O)(=O)NC(C)(C)CSc2nnc(Nc3ccccc3)s2)cc1 10.9%, CCc1noc(C)c1C(=O)OCC(=O)c1ccc(NC(C)=O)cc1F 8.21%, COc1ccccc1N1CCN(C(=O)CSc2nnc(NC(=O)C3CCC3)s2)CC1 -5.81%, CCCNC(=O)N1C[C@H]2[C@@H](c3ccccc31)[C@@H](CO)N2Cc1ccc(F)cc1 16.7%, O=C(c1ccccc1F)N1C[C@H]2[C@@H](c3ccccc31)[C@@H](CO)N2CC1CCCCC1 -11%, COc1cc(OC)cc(C(=O)N[C@H](C(=O)Nc2nc3ccccc3[nH]2)C(C)C)c1 -7.67%, O=C1N=C(N2CCc3ccccc3C2)S/C1=C\c1cccc(O)c1 -8.87%, Cc1ncc([N+](=O)[O-])n1CC(=O)Nc1ccc2c(c1)OCO2 -4.33%, COc1ccc(C(=O)Nc2ccccc2C(=O)N/N=C/c2ccccc2OC)cc1 13.4%, CCc1ccc(-c2cc(C(=O)NCc3ccccn3)c3ccccc3n2)cc1 7.44%, N/C(Cc1cccc2ccccc12)=N\OC(=O)c1ccc2c(c1)OCO2 -1.01%, CCOc1ccc(N2C(=O)c3cccnc3C2Nc2ccc(F)cc2)cc1 (configuration not stated) -5.12%, CCCC(=O)Nc1nc2ccc(NC(=O)c3c(F)c(F)c(OC)c(F)c3F)cc2s1 -14%, O=C(Nc1ccc2c(c1)OCCO2)C1CCN(S(=O)(=O)c2ccccc2)CC1 -3.73%, Cc1ccc(S(=O)(=O)N(C)C[C@@H]2Oc3ccc(NC(=O)Nc4ccc5c(c4)OCO5)cc3CC(=O)N([C@@H](C)CO)C[C@@H]2C)cc1 15.3%, O=C(NC(=S)NCc1ccc2c(c1)OCO2)c1ccccc1 -7.87%, CC1CCN(S(=O)(=O)N2CCC(C(=O)NCCc3ccccc3)CC2)CC1 3.92%, Cc1cc(C)cc(N(CC(=O)N2CCC(C)CC2)S(=O)(=O)c2ccccc2)c1 29.8%, Fc1ccc(CSc2nnc(-c3cccnc3)o2)cc1 7.27%, C[C@H](CO)N1C[C@H](C)[C@@H](CN(C)S(C)(=O)=O)Oc2cc(C#Cc3ccccc3)ccc2S1(=O)=O 40.6%, CC(C)CC#Cc1ccc2c(c1)O[C@@H](CN(C)C(=O)C1CCC1)[C@@H](C)CN([C@H](C)CO)S2(=O)=O 13.7%, C[C@H](CO)N1C[C@H](C)[C@H](CN(C)C(=O)Nc2cccc3ccccc23)Oc2ccc(N(C)C)cc2CC1=O -14.8%, COC(=O)CCCCCC(CCC(=O)OC)NC(C)=O (configuration not stated) -13.1%, COC(=O)C[C@H]1CC[C@H]2[C@H](COc3ccc(NS(=O)(=O)c4ccc(C)cc4)cc3C(=O)N2C)O1 13.6%, COC(=O)C[C@H]1CC[C@@H]2[C@@H](COc3ccc(NS(=O)(=O)c4ccc(C)cc4)cc3C(=O)N2C)O1 4.83%, CC(C)NC(=O)COC(=O)c1ccc(NS(=O)(=O)c2ccc3c(c2)OCCO3)cc1 1.64%, COC(=O)C[C@@H]1CC[C@@H]2[C@@H](COc3ccc(NS(=O)(=O)c4ccc(C)cc4)cc3C(=O)N2C)O1 -5.56%, COC(=O)C[C@@H]1CC[C@H]2[C@H](COc3ccc(NS(=O)(=O)c4ccc(C)cc4)cc3C(=O)N2C)O1 -5.27%, O=C(COC(=O)c1cccc(NS(=O)(=O)/C=C/c2ccccc2)c1)Nc1ccccc1OC(F)F 36.2%, CN(C)S(=O)(=O)NC(c1ccccc1)c1ccccc1 -5.77%, Cc1noc(C)c1S(=O)(=O)N(C)C[C@@H]1Oc2c(NC(=O)C3CCCCC3)cccc2C(=O)N([C@H](C)CO)C[C@@H]1C 25.2%, C[C@H](CO)N1C[C@H](C)[C@@H](CN(C)S(=O)(=O)c2cccs2)Oc2c(NC(=O)C3CCOCC3)cccc2C1=O 0.798%, COCC(=O)N1[C@H](CO)[C@H](c2ccccc2)[C@@H]1CNC(=O)c1ccccn1 -10.8%, COCC(=O)NC[C@H]1N[C@H](CO)[C@@H]1c1ccc(C2=CCCCC2)cc1 10.5%, O=C(COC(=O)c1c2c(nc3ccccc13)CCN(Cc1ccccc1)C2)Nc1c(F)cccc1F -4.25%, O=C(O/N=C1\CCS(=O)(=O)c2sccc21)c1ccccc1 -8.12%, CCCCNC(=O)CN1C(=O)NC2(CCOc3ccccc32)C1=O (configuration not stated) -11.2%, CCC(=O)N1[C@H](CO)[C@@H]2c3ccccc3N(C(=O)c3ccccc3F)C[C@@H]21 19.3%, O=C(NC[C@@H]1[C@H](c2ccccc2)[C@@H](CO)N1C(=O)C1CC1)NC1CCCC1 -5.22%, O=C(Nc1ccccc1F)N1C[C@@H]2[C@H](c3ccccc31)[C@@H](CO)N2C(=O)C1CCCC1 0.798%, O=C(c1ccccc1F)N1C[C@H]2[C@@H](c3ccccc31)[C@@H](CO)N2C(=O)C1CCCC1 9.89%, O=C1CCCS(=O)(=O)c2ccccc21 -3.21%, Cc1ccc2nc(C)c(C)nc2c1N -8.43%, CNC(=O)[C@@]1(C)C=C[C@@H](Cc2ccccc2)N1C(=O)OC -0.509%, O=C(Cc1cccs1)Nc1ccc(S(=O)(=O)N2CCCCC2)cc1 24.5%, Cc1ccc(S(=O)(=O)Nc2ccc3c(c2)CC(=O)N([C@@H](C)CO)C[C@@H](C)[C@@H](CN(C)Cc2ccc(C(=O)Nc4ccccc4N)cc2)O3)cc1 -11% [at 26 µM], Cc1ccc(S(=O)(=O)Nc2ccc3c(c2)CC(=O)N([C@@H](C)CO)C[C@H](C)[C@@H](CN(C)Cc2ccc(C(=O)Nc4ccccc4N)cc2)O3)cc1 -2.8% [at 28.5 µM], Cc1ccc(S(=O)(=O)Nc2ccc3c(c2)CC(=O)N([C@H](C)CO)C[C@H](C)[C@@H](CN(C)Cc2ccc(C(=O)Nc4ccccc4N)cc2)O3)cc1 19.4%, Cc1ccc(S(=O)(=O)Nc2ccc3c(c2)CC(=O)N([C@H](C)CO)C[C@@H](C)[C@@H](CN(C)Cc2ccc(C(=O)Nc4ccccc4N)cc2)O3)cc1 0.058%, CCC(C)(C)n1nnnc1C(c1ccc(C)cc1)N1CCC(C)CC1 (configuration not stated) 43.4%, C[C@H]1CN([C@@H](C)CO)C(=O)Cc2cc(NC(=O)Nc3ccc(C(F)(F)F)cc3)ccc2O[C@@H]1CN(C)C(=O)Nc1cccc2ccccc12 -2.04% [at 30 µM], C[C@H](CO)N1C[C@H](C)[C@H](CN(C)C(=O)Nc2cccc3ccccc23)Oc2ccc(NC(=O)Nc3cccc4ccccc34)cc2CC1=O 1.72% [at 30 µM], C[C@@H]1CN([C@H](C)CO)C(=O)Cc2cc(NC(=O)Nc3cccc4ccccc34)ccc2O[C@H]1CN(C)C(=O)Nc1cccc2ccccc12 11.5%, C[C@H](CO)N1C[C@H](C)[C@H](CN(C)C(=O)Nc2cccc3ccccc23)Oc2ccc(NC(=O)Nc3ccc(C(F)(F)F)cc3)cc2CC1=O 14.9%, C[C@@H]1CN([C@@H](C)CO)C(=O)Cc2cc(NC(=O)Nc3ccc(C(F)(F)F)cc3)ccc2O[C@H]1CN(C)C(=O)Nc1cccc2ccccc12 5.54%, O=C(COc1ccc2c(c1)C(=O)CC1(CCCCC1)O2)NCc1ccccc1 26.7%, CN(C)S(=O)(=O)c1ccc2c(c1)nc(CCC(=O)NCC1CCCCC1)n2C 6.44%, CC1(C)N([O-])C(c2cccs2)=C[N+]1=O 16.7%, C[C@H]1CN([C@@H](C)CO)C(=O)Cc2cc(NC(=O)Nc3cccc4ccccc34)ccc2O[C@H]1CN(C)C(=O)NC1CCCCC1 -9.8%, C[C@@H]1CN([C@H](C)CO)S(=O)(=O)c2ccc(-c3ccccc3)cc2O[C@H]1CN(C)C(=O)C1CCCCC1 29.4%, C[C@@H]1CN([C@H](C)CO)S(=O)(=O)c2ccc(C3=CCCCC3)cc2O[C@@H]1CN(C)Cc1ccccc1 29.9%, COC(=O)C[C@H]1CC[C@@H]2[C@H](COc3ccc(NS(=O)(=O)c4ccc(C)cc4)cc3C(=O)N2C)O1 24.3%, O=C(c1ccccc1F)N1C[C@@H]2[C@H](c3ccccc31)[C@@H](CO)N2C(=O)c1ccc(F)cc1 23.6%, O=C(c1ccccc1F)N1C[C@H]2[C@@H](c3ccccc31)[C@H](CO)N2C(=O)c1ccc(F)cc1 31.8%, O=C(c1ccccc1F)N1C[C@H]2[C@@H](c3ccccc31)[C@H](CO)N2C(=O)c1cccnc1 -6.1%, COc1ccc(N2C(=O)c3cccc4c(N(C)CCO)ccc(c34)C2=O)cc1 4.97%, O=C(C[C@H]1CC[C@H]2[C@@H](COC[C@H](O)CN2C(=O)Nc2cccc(F)c2)O1)NCc1ccccc1F -10.4%, C[C@H](CO)N1C[C@H](C)[C@@H](CN(C)C(=O)Nc2cccc3ccccc23)Oc2c(NC(=O)C3CCOCC3)cccc2C1=O 14.9%, C[C@H](CO)N1C[C@H](C)[C@@H](CN(C)Cc2ccc(C(=O)O)cc2)Oc2c(NC(=O)C3CCOCC3)cccc2C1=O -4.85%, COC(=O)c1ccc(Cl)c(NC(C)=O)c1 -5.94%, COc1ccccc1CNC(=O)C[C@@H]1CC[C@@H]2[C@@H](COc3ccc(NC(C)=O)cc3C(=O)N2C)O1 4.88%, Cc1ccc(NC(=O)[C@@H]2CCCN2S(=O)(=O)c2ccccc2F)cc1S(=O)(=O)N1CCOCC1 32.9%, C[C@@H]1CN([C@H](C)CO)C(=O)Cc2cc(NC(=O)Nc3cccc4ccccc34)ccc2O[C@H]1CN(C)C(=O)NC1CCCCC1 -9.06%
